Data from PubChem BioAssay.
Calls of active or inactive are those of the source.

How the values were obtained:
[1] = E. coli DRC41 culture turbidity changes, primary screen, E. coli filamentation inducer project, strain DRC41, OD650, 48 h (AID 1152);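 note: E. coli MC1000 strain DRC41 lacking acrAB efflux pump and sulA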; conditions: E. coli DRC41 (acrAB sulA), higher = more signal, called active from +8 up or from −8 down
[2] = small-molecule binders of probe aLefty1, primary screen, biochemical, small-molecule microarray, 635/667 nm fluorescence (AID 1153); conditions: higher = more signal;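 note: score merges spot fluorescence with signal-to-noise ratio from the scanned slide images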
[3] = PSAC antagonists in infected red cells, primary screen, cell-based, P. falciparum Indochina, OD700, 1 h (AID 1154); conditions: P. falciparum Indochina infected RBC osmotic lysis, higher = more signal, called active from +8 up or from −8 down
[4] = PSAC antagonists in infected red cells, primary screen, cell-based, P. falciparum Indochina, OD700, 2 h (AID 1155);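 note: lysis reports solute entry through the parasite surface anion channel PSAC; channel blockers reduce lysis of infected cells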; conditions: P. falciparum Indochina infected erythrocytes, osmotic lysis OD700; higher = more signal, called active from +8 up or from −8 down
[5] = osmotic lysis modulators in infected erythrocytes, primary screen, PSAC antagonist project, cell-based, P. falciparum Indochina, OD700, 3 h (AID 1156); conditions: higher = more signal, called active from +8 up or from −8 down
[6] = PSAC antagonists in infected red cells, primary screen, cell-based, P. falciparum Indochina, OD700, 18 h (AID 1157); conditions: P. falciparum Indochina infected erythrocytes, osmotic lysis OD700, 18 h; higher = more signal, called active from +8 up or from −8 down
[7] = modulators of S6 phosphorylation in cells, primary screen, cell-based, A549, cytoblot, luminescence, serum-stimulated (AID 1158); conditions: A549 phospho-S6 cytoblot, 5 h, higher = more signal;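 note: serum-stimulated A549 lung adenocarcinoma cells; signal is phosphorylated S6 detected by cytoblot immunostaining with HRP secondary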
[8] = biological target: NADPH oxidase 2 (Homo sapiens) (UniProt P04839); test: NOX2-dependent H2O2 signal modulators, primary screen, NOX inhibitor project, cell-based, HEK293-NOX2, PMA-stimulated, Amplex Red fluorescence (AID 1159); conditions: 45 min, higher = more signal, called active from +8 up or from −8 down; note: test concentration not given here
NADPH oxidase 2 (Homo sapiens), sequence (P04839 whole entry, looked up): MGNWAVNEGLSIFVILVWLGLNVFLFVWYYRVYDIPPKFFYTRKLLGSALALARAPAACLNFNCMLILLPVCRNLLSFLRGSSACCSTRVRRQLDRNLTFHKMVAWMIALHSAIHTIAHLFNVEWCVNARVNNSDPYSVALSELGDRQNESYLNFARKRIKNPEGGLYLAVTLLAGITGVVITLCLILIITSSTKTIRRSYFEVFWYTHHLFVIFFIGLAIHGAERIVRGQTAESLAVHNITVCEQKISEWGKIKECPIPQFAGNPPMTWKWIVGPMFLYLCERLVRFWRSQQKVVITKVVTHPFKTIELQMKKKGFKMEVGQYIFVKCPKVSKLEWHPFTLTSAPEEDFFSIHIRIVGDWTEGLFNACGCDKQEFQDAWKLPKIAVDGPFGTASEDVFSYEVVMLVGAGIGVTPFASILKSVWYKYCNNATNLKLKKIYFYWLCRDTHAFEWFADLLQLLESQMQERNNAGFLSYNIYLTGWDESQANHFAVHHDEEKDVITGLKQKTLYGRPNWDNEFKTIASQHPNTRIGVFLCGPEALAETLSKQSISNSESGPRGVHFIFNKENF

[9] = biological target: NADPH oxidase 4 (Homo sapiens) (UniProt Q9NPH5); test: NOX4-dependent H2O2 signal modulators, primary screen, NOX inhibitor project, cell-based, HEK293-NOX4, tetracycline-induced, Amplex Red fluorescence (AID 1160); conditions: 45 min, higher = more signal, called active from +8 up or from −8 down
NADPH oxidase 4 (Homo sapiens), sequence (Q9NPH5 whole entry, looked up): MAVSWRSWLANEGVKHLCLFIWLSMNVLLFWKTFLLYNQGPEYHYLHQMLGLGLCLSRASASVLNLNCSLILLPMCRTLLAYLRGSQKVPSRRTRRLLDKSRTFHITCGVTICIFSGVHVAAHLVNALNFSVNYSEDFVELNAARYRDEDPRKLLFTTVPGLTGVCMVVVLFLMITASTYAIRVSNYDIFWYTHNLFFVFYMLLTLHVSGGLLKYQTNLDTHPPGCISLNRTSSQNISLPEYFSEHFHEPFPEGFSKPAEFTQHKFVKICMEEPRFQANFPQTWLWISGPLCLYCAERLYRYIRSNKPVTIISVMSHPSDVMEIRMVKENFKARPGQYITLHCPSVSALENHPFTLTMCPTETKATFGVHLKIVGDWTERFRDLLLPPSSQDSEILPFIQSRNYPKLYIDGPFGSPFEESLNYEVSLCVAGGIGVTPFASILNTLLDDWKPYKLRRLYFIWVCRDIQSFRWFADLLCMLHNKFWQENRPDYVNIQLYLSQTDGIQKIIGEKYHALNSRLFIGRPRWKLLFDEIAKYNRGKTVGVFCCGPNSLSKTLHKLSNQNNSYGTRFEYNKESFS

[10] = biological target: NADPH oxidase 5 (Homo sapiens) (UniProt Q96PH1); test: NOX5-dependent H2O2 signal modulators, primary screen, NOX inhibitor project, cell-based, HEK293-NOX5, Amplex Red fluorescence (AID 1161); conditions: HEK293-NOX5, ionomycin, 45 min, higher = more signal
NADPH oxidase 5 (Homo sapiens), sequence (Q96PH1 whole entry, looked up): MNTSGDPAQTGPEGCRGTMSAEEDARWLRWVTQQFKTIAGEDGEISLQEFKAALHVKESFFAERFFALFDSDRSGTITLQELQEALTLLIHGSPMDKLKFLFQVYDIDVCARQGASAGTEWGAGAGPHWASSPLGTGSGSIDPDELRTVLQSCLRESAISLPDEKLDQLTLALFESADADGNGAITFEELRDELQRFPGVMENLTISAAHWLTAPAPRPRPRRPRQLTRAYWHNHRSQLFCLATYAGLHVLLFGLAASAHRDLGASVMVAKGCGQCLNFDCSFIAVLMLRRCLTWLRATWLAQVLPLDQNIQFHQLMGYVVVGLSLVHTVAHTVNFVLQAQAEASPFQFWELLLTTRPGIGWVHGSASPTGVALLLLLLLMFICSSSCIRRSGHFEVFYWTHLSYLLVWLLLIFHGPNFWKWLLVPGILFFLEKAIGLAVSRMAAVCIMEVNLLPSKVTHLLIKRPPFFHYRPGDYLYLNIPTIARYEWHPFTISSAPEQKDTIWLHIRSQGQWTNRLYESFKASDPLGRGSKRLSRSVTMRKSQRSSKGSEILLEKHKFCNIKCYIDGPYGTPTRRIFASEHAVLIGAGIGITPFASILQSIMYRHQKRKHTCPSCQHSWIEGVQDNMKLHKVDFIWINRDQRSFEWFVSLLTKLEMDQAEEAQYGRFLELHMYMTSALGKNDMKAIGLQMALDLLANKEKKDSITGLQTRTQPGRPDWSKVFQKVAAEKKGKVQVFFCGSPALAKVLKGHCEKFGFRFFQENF

[11] = A549 cell viability effects, profiling panel, calcein-AM fluorescence, 48 h, basal (AID 1162); conditions: higher = more signal; note: test concentration not given here
[12] = adipocyte viability effects, profiling panel, cell-based, 3T3-L1 adipocytes, calcein-AM fluorescence, 48 h, basal (AID 1163); conditions: 3T3-L1 adipocytes viability, higher = more signal; note: test concentration not given here
[13] = HepG2 cell viability effects, profiling panel, calcein-AM fluorescence, 48 h, basal (AID 1164); conditions: higher = more signal; note: test concentration not given here
[14] = MM1S cell viability effects, profiling panel, calcein-AM fluorescence, 48 h, basal (AID 1165); conditions: higher = more signal;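 note: viability of MM1S multiple myeloma cells under basal unstimulated conditions; test concentration not given here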
[15] = basal RPMI8226 viability, no added stimulus, profiling panel, cell-based, calcein-AM fluorescence, 48 h, PK04 Diversity Set (AID 1166); conditions: RPMI8226 myeloma viability, higher = more signal;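 note: cells grown under basal conditions without added stimulus; test concentration not given here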
[16] = basal HepG2 mitochondrial membrane potential changes, profiling panel, cell-based, JC-1 fluorescence, 24 h, 100 nL compound (AID 1167); conditions: higher = more signal; note: test concentration not given here
[17] = basal 3T3-L1 adipocyte mitochondrial potential changes, profiling panel, cell-based, JC-1 fluorescence, 3T3-L1 adipocytes, 24 h, 100 nL compound (AID 1168); conditions: JC-1 mitochondrial fluorescence, higher = more signal, called active from +8 up or from −8 down; note: test concentration not given here
[18] = basal RPMI8226 mitochondrial membrane potential changes, profiling panel, cell-based, JC-1 fluorescence, 24 h, 100 nL compound (AID 1169); conditions: RPMI8226 myeloma, JC-1 mitochondrial potential fluorescence, higher = more signal; note: test concentration not given here
[19] = basal MM1S mitochondrial membrane potential changes, profiling panel, cell-based, JC-1 fluorescence, 24 h, 100 nL compound (AID 1170); conditions: higher = more signal; note: test concentration not given here
[20] = A549 lung cancer cell viability effects, profiling panel, resazurin fluorescence, 24 h, PK04 Diversity Set (AID 1171); conditions: higher = more signal, called active from +8 up or from −8 down; note: test concentration not given here

Row | SMILES | z-score [1] | composite z-score [2] | z-score [3] | z-score [4] | z-score [5] | z-score [6] | z-score [7] | z-score [8] | z-score [9] | z-score [10] | z-score [11] | z-score [12] | z-score [13] | z-score [14] | z-score [15] | z-score [16] | z-score [17] | z-score [18] | z-score [19] | z-score [20]
1 | COCCOC(=O)N1C(=O)[C@@]2(c3cc(C#CCCO)ccc31)[C@H](C(=O)N1CCN(c3ncccn3)CC1)[C@H]1C(=O)O[C@H](c3ccccc3)[C@H](c3ccccc3)N1[C@@H]2c1ccc(O)cc1 | 1.35 (inactive) | -0.36 | 1.78 (inactive) | 0.133 (inactive) | 1.21 (inactive) | 0.684 (inactive) | 0.188 | 1.69 (inactive) | 1.21 (inactive) | 1.29 | 1.61 | 0.222 | 1.54 | 0.14 | 0.0881 | -0.141 | 0.339 (inactive) | -0.614 | -1.07 | 0.249 (inactive)
2 | CCCC=C(CCC)[C@@H](NC(=O)c1ccccc1)c1ccc(C(=O)OC)cc1 | 0.119 (inactive) | 1.29 | -0.072 (inactive) | 0.502 (inactive) | -0.0759 (inactive) | -0.289 (inactive) | 3.85 | -3.83 (inactive) | -3.23 (inactive) | -1.45 | -0.185 | 0.921 | -0.535 | -0.355 | -1.08 | -1.59 | 0.131 (inactive) | -0.515 | -1.12 | 0.18 (inactive)
3 | C=CC[C@]1(C(=O)NCc2ccccc2)COC(c2ccc(OCCCO)cc2)=N1 | 0.553 (inactive) | 0.743 | 20.7 (active) | 6.37 (inactive) | 1.44 (inactive) | 0.541 (inactive) | -0.429 | -2.18 (inactive) | 0.00403 (inactive) | -2.1 | -0.555 | 0.548 | -2.51 | -2.01 | -0.953 | -3.22 | -0.436 (inactive) | -0.4 | -0.107 | -0.256 (inactive)
4 | CC(=O)c1ccc(C(O)C2C=CC3C(=O)NC(=O)C3N2Nc2ccc(Cl)cc2Cl)cc1 (stereo not given) | -2.32 (inactive) | 0.0267 | 2.38 (inactive) | 0.738 (inactive) | 1.15 (inactive) | 1 (inactive) | -0.497 | -0.826 (inactive) | -5.81 (inactive) | -3.8 | -0.807 | -0.458 | -1.28 | -0.124 | -0.344 | -0.976 | -1.4 (inactive) | 0.574 | 0.863 | -0.743 (inactive)
5 | O=C1N(Cc2ccccc2)c2ccccc2[C@H]2OC(c3ccc(OCCCO)cc3)=N[C@@]12Cc1ccccc1 | -0.456 (inactive) | 0.31 | 28.7 (active) | 25.3 (active) | 3.25 (inactive) | 2.26 (inactive) | 0.381 | -1.32 (inactive) | -0.641 (inactive) | -1.68 | -1.22 | 1.93 | -1.78 | -2.75 | -4.59 | -0.67 | 1.56 (inactive) | -1.26 | -1.66 | -2.1 (inactive)
6 | COC(=O)[C@@]1(Cc2ccccc2CN=[N+]=[N-])COC(c2ccc(OCCCO)cc2)=N1 | -0.156 (inactive) | 0.2 | 23.8 (active) | 9.9 (active) | 4.61 (inactive) | 0.959 (inactive) | 0.202 | -3.07 (inactive) | -0.519 (inactive) | -3.18 | -1.19 | -0.19 | -0.891 | -3.53 | -0.691 | -2.15 | -0.428 (inactive) | -1.01 | 0.515 | -0.657 (inactive)
7 | NCCCC[C@@H]1NC(=O)[C@H]2C[C@@H](C(=O)NCc3ccc(F)cc3)[C@@H](c3ccc(O)cc3)N2C1=O | -0.495 (inactive) | 0.954 | 2.55 (inactive) | 0.724 (inactive) | -3.15 (inactive) | 0.302 (inactive) | -0.516 | 0.903 (inactive) | 0.941 (inactive) | 0.993 | -0.494 | -0.0841 | -0.666 | -0.206 | 0.307 | -1.64 | -0.4 (inactive) | 0.667 | 0.0192 | -0.537 (inactive)
8 | COc1ccc([Si](C)(C)[C@H]2[C@H](CC(=O)N3Cc4ccccc4C[C@H]3CO)O[C@@]3(C(=O)N(Cc4cccc(N5C(=O)c6cccc7cccc5c67)c4)c4ccccc43)[C@@H]2C)cc1 | -0.437 (inactive) | -0.362 | 5.25 (inactive) | 0.572 (inactive) | 1 (inactive) | 0.793 (inactive) | -0.112 | -1.79 (inactive) | -0.0145 (inactive) | -0.799 | 0.653 | 0.986 | -0.475 | -2.54 | -4.12 | 0.813 | 0.611 (inactive) | -1.19 | -1.72 | -1.02 (inactive)
9 | COCCOC(=O)N1C(=O)[C@@]2(c3cc(C#CCC(C(=O)OC)C(=O)OC)ccc31)[C@H](C(=O)N1CCCCCCC1)[C@H]1C(=O)O[C@H](c3ccccc3)[C@H](c3ccccc3)N1[C@@H]2c1ccccc1OCCO | 0.822 (inactive) | 2.72 | 2.04 (inactive) | -0.228 (inactive) | 0.489 (inactive) | -1.21 (inactive) | 2.14 | -0.817 (inactive) | -0.194 (inactive) | -1.87 | -0.143 | 1.83 | 0.0429 | -0.284 | -1.56 | -0.747 | 2.14 (inactive) | -0.124 | -0.892 | 0.822 (inactive)
